According to PubChem BioAssay (NCATS):
Inconclusive results are not listed. Where a call stands in place of a potency, no number is given. Activity calls are given as the source filed them. Unless noted, calls follow the shape of the dose curve; as a rule, active = well fitted curve in the direction sought with a large enough effect; inconclusive = small, poorly fitted or top-dose-only effect, or another doubt; inactive = no such curve, though single readings can be large; an effect the other way counts as inactive or inconclusive.

Experiments:
[1] = target: Tyrosyl-DNA phosphodiesterase 1 (Homo sapiens) (UniProt Q9NUW8); assay: Confirmation Assay for Inhibitors of Tyrosyl-DNA Phosphodiesterase (TDP1) (AID 489007); conditions: recombinant human TDP1 enzymatic activity, dose-response; also: potency is read from the fitted curve at half-maximal effect; nearly all actives have a fitted effect of over 40% in size
How it was run: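 Loss of AlphaScreen signal reports Tdp1 cleavage of a dual-labelled DNA substrate. Conditions: 1 nM E. coli-derived enzyme, 15 nM substrate, 15 min compound preincubation, 5 min reaction, 10 min bead incubation, all at room temperature.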

[2] = target: Rap guanine nucleotide exchange factor 3 (Homo sapiens) (UniProt O95398); assay: Confirmatory qHTS for agonist of cAMP-regulated guanine nucleotide exchange factor 3 (EPAC1) (AID 1645881);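 also: EPAC1 catalysed release of BODIPY-GDP from Rap1B seen as fluorescence loss; nearly all actives have a fitted effect of over 75% in size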
[3] = target: Rap guanine nucleotide exchange factor 4 (Homo sapiens) (UniProt Q8WZA2); assay: Confirmatory qHTS for antagonist of cAMP-regulated guanine nucleotide exchange factor 4 (EPAC2) (AID 1645885); also: nearly all actives have a fitted effect of over 25% in size
[4] = target: Rap guanine nucleotide exchange factor 3 (Homo sapiens) (UniProt O95398); assay: Counterscreen qHTS for antagonist of cAMP-regulated guanine nucleotide exchange factor 3 (EPAC1) (AID 1645888);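 also: fluorescence loss as bound BODIPY-GDP is released from Rap1B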
How it was run: (§1)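 Rap1B–BODIPY-GDP (250 nM) with 50 uM GDP; compounds pin-transferred to 9.74 nM–152 uM final (activator) or from 7.32 nM upwards (inhibitor). Fluorescence Ex/Em 480/540 nm read at 5 and 30 min, then after adding cAMP or buffer, at room temperature.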

[5] = target: Rap guanine nucleotide exchange factor 3 (Homo sapiens) (UniProt O95398); assay: Counterscreen qHTS for agonist of cAMP-regulated guanine nucleotide exchange factor 3 (EPAC1) (AID 1645889); also: nearly all actives have a fitted effect of over 40% in size
How it was run: as §1

[6] = target: Rap guanine nucleotide exchange factor 4 (Homo sapiens) (UniProt Q8WZA2); assay: Confirmatory qHTS for agonist of cAMP-regulated guanine nucleotide exchange factor 4 (EPAC2) (AID 1645884);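 also: nucleotide exchange releases bodipy-GDP from Rap1 and this lowers its fluorescence; nearly all actives have a fitted effect of over 65% in size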
[7] = NCATS anti-infectives library activity on HEK293 viability as a counter-qHTS vs the C. elegans viability qHTS (AID 1745854);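 also: HEK293 cells exposed to compounds for 24 hr before the viability read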
How it was run: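 Compound titrations (final up to 41.7 uM) were incubated with HEK293 cells for 24 hr at 37C under 5% CO2. Viable cells were quantified with CellTiter-Glo after 10 min at ambient temperature.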

[8] = target: Catechol O-methyltransferase (Homo sapiens) (UniProt P21964); assay: Confirmatory Screen for Target Class Profiling of Small Molecule Inhibitors of Methyltransferases (AID 1745852); conditions: MTase-Glo luminescence, SAH detection, recombinant enzyme; measured here: COMT max response; stronger effect = lower value
[9] = target: Guanidinoacetate N-methyltransferase (Homo sapiens) (UniProt Q14353); assay: as above; conditions: MTase-Glo luminescence, SAH detection, recombinant enzyme; activity change, negative = inhibition: at 85.7 µM (top of the series) unless noted
[10] = target: Nicotinamide N-methyltransferase (Homo sapiens) (UniProt P40261); assay: as above; conditions: MTase-Glo luminescence, SAH detection, recombinant enzyme; measured here: NNMT max response; stronger effect = lower value
[11] = target: Phenylethanolamine N-methyltransferase (Homo sapiens) (UniProt P11086); assay: as above; conditions: MTase-Glo luminescence, SAH detection, recombinant enzyme; measured here: PNMT max response; stronger effect = lower value
[12] = target: Nuclear receptor subfamily 1 group I member 3 (Homo sapiens) (UniProt Q14994); assay: Primary qHTS for antagonist of constitutive androstane receptor (CAR) against the NCATS DSHEA and TCM libraries (AID 1794836);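 also: HepG2 cells stably expressing hCAR with CYP2B6 luciferase reporter stimulated by CITCO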
How it was run: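 HepG2-CYP2B6-hCAR cells, attached 5 h, given compounds plus CITCO agonist […], incubated 24 h at 37 C. Luciferase luminescence read, multiplexed with CellTiter-Fluor viability (Ex/Em 405/540 nm).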

[13] = NCATS anti-infectives library activity on the primary C. elegans qHTS viability assay (AID 1745855; calls by dose curve)
How it was run: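 Titration-based screen in worms: eggs hatched overnight in M9, L1 larvae fed TOP10 capsules in S medium with compound, incubated 21 °C for 7 days; fluorescent objects gated by size and intensity at days 0, 3 and 7.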

Sequence of Rap guanine nucleotide exchange factor 3 (Homo sapiens) (O95398 whole entry, looked up): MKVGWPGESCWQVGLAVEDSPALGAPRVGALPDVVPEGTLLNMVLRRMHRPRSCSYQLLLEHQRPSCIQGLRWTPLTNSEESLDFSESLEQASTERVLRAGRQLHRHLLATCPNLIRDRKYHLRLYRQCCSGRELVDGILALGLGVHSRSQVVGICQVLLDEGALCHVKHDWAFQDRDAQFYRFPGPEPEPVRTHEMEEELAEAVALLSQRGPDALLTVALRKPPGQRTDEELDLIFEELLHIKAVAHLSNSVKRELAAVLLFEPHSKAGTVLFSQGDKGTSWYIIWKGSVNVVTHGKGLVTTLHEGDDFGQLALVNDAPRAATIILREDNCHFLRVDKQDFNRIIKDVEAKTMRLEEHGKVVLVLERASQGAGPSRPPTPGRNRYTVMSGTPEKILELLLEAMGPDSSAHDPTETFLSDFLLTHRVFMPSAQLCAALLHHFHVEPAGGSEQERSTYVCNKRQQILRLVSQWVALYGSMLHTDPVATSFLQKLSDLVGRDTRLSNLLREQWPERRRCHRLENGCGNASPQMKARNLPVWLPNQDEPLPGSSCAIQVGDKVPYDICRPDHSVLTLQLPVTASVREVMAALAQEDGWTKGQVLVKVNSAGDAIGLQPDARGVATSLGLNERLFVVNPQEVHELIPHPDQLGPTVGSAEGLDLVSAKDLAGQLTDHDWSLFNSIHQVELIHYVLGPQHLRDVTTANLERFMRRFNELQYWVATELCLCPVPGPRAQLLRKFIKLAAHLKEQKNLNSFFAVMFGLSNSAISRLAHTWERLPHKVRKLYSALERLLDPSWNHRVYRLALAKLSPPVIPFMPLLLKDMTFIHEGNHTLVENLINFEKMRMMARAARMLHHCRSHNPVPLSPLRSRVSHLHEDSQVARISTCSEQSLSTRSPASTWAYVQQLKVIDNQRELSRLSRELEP
Sequence of Rap guanine nucleotide exchange factor 4 (Homo sapiens) (Q8WZA2 whole entry, looked up): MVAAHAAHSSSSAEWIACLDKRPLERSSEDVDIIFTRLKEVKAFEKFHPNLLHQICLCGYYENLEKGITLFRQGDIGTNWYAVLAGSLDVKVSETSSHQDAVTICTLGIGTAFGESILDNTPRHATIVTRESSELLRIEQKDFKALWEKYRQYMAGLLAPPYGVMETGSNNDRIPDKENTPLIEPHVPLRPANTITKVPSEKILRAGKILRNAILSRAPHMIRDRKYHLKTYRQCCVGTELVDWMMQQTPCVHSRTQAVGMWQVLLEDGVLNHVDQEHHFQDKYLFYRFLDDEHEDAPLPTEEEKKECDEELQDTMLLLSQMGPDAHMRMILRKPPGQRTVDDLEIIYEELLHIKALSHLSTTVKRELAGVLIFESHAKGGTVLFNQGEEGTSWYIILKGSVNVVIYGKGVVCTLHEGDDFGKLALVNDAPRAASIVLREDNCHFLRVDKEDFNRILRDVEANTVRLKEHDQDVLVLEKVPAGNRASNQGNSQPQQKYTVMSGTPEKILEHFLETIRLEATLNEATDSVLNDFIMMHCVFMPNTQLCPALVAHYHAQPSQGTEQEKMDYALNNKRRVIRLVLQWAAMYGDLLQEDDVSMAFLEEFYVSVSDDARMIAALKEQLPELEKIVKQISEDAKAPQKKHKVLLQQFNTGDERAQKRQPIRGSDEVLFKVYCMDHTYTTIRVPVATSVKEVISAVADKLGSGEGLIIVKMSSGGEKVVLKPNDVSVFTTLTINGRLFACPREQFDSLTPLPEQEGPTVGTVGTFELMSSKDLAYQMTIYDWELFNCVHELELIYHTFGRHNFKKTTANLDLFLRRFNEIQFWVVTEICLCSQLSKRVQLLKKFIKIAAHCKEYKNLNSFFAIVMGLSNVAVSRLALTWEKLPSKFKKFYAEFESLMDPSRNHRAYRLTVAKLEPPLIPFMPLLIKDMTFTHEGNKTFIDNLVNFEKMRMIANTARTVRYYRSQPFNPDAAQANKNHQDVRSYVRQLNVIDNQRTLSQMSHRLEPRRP
Sequence of Tyrosyl-DNA phosphodiesterase 1 (Homo sapiens) (Q9NUW8 whole entry, looked up): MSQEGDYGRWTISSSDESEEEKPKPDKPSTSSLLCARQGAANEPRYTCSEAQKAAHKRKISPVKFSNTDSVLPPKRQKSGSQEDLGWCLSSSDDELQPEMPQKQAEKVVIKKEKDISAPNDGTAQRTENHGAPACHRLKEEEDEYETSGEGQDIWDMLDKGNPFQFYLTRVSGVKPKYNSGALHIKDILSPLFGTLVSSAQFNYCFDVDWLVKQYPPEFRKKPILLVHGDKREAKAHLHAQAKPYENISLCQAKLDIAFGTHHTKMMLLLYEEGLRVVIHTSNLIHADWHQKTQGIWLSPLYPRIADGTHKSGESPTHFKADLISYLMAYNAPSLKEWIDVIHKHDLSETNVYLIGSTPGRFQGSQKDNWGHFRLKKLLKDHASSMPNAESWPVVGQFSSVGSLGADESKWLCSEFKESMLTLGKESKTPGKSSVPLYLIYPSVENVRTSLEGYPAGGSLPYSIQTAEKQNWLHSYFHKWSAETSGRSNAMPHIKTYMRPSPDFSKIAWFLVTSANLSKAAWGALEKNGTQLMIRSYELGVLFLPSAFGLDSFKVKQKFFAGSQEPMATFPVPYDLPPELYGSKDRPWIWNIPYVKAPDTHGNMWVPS
Sequence of Phenylethanolamine N-methyltransferase (Homo sapiens) (P11086 whole entry, looked up): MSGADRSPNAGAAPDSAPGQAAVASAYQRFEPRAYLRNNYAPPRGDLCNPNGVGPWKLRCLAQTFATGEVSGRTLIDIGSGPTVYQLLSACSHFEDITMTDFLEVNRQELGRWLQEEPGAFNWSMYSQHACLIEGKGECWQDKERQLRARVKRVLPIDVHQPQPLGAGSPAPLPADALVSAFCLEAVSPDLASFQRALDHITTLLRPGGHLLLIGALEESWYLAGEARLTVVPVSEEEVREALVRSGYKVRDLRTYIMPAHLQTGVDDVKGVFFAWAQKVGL
Sequence of Nuclear receptor subfamily 1 group I member 3 (Homo sapiens) (Q14994 whole entry, looked up): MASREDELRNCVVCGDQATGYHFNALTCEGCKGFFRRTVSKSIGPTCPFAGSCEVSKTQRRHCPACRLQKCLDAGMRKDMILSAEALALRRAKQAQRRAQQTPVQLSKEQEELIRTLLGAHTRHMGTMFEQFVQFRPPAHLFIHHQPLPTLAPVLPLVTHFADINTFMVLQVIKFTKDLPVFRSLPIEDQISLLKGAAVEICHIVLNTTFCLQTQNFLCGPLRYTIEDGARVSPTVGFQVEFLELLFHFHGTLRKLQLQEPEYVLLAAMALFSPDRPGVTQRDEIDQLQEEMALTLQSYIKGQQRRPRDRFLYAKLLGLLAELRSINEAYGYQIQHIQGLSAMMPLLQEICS
Sequence of Catechol O-methyltransferase (Homo sapiens) (P21964 whole entry, looked up): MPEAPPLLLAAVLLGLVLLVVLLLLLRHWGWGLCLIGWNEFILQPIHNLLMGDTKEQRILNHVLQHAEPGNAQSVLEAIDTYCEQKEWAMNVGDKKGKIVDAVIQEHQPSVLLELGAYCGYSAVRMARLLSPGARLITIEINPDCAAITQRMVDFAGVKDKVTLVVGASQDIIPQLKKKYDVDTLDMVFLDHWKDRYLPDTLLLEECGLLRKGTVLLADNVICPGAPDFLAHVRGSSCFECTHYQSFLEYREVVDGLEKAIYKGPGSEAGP
Sequence of Nicotinamide N-methyltransferase (Homo sapiens) (P40261 whole entry, looked up): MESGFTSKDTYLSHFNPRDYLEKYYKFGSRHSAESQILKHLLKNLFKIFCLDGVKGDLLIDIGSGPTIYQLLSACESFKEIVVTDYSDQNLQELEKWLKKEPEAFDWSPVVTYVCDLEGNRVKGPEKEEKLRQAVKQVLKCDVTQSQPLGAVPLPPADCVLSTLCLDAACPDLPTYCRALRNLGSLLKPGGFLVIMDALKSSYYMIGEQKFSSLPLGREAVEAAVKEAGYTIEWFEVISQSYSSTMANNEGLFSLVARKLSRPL

## CN1CCN2c3ccc(N)cc3CC3(C(=O)NC(=O)NC3=O)C2C1 (stereo not drawn)
[1]
  Potency: 14.1 µM (active)
[2]
  Potency: inactive
[3]
  Potency: inactive
[4]
  outcome: inactive
[5]
  Potency: inactive

## CCOC(=O)[C@]12Cc3cc(OC)ccc3[C@H]1N(C1CCCCC1)C(=O)c1ccccc12
[2]
  Potency: inactive
[6]
  Potency: inactive
[4]
  outcome: inactive
[5]
  Potency: inactive

## Nc1ccc(Cl)cc1C(=O)c1ccccc1Cl
[6]
  activation: 8.81% [at 17.1 µM, percent relative to cAMP agonist control] (inactive)
[3]
  activity change, negative = inhibition: -22.9% [at 12.7 µM] (inactive)
[4]
  activity change, negative = inhibition: -0.237% [at 30.8 µM] (inactive)

## COc1ccc(-n2nnnc2C(c2cccs2)N2CCC(n3c(=O)[nH]c4ccccc43)CC2)cc1 (stereo not drawn)
[2]
  Potency: inactive
[3]
  Potency: inactive
[4]
  outcome: inactive

## Nc1c(Br)cc2c3c(cccc13)-c1ccccc1-2
[6]
  activation: 8.9% [at 17.1 µM, percent relative to cAMP agonist control] (inactive)
[3]
  activity change, negative = inhibition: 2.51% [at 12.7 µM] (inactive)
[4]
  activity change, negative = inhibition: 16.7% [at 30.8 µM] (inactive)

## Cc1cc(/C=C2/C(=O)NC(=O)N(Cc3ccco3)C2=O)c(C)n1-c1ccccc1
[3]
  Potency: inactive
[4]
  outcome: inactive

## O=C1NC(=O)N(Cc2ccco2)C(=O)/C1=C/c1cccn1CCOc1ccccc1Cl
[2]
  Potency: inactive
[6]
  Potency: inactive
[3]
  Potency: inactive
[4]
  outcome: inactive
[5]
  Potency: inactive

## COc1ccc(N2C(=O)/C(=C/C=C/c3ccccc3[N+](=O)[O-])C(=O)NC2=S)cc1
[2]
  Potency: inactive
[6]
  activation: 17.4% [at 17.1 µM, percent relative to cAMP agonist control] (inactive)
[3]
  activity change, negative = inhibition: 0.334% [at 12.7 µM] (inactive)
[4]
  activity change, negative = inhibition: 15.6% [at 30.8 µM] (inactive)
[5]
  activation: 4.75% [at 30.8 µM] (inactive)

## FC(F)(F)c1cccc(C2NCc3ccccc3-n3cccc32)c1 (stereo not drawn)
[6]
  activation: 12.8% [at 17.1 µM, percent relative to cAMP agonist control] (inactive)
[3]
  activity change, negative = inhibition: 2.28% [at 12.7 µM] (inactive)
[4]
  activity change, negative = inhibition: -3.38% [at 30.8 µM] (inactive)

## CCOC(=O)c1c(-c2ccccc2)oc2ccc(OC(=O)N(C)C)cc12
[2]
  Potency: inactive
[6]
  Potency: inactive
[3]
  Potency: inactive
[4]
  outcome: inactive
[5]
  Potency: inactive

## Cn1cccc1/C=C1\C(=O)NC(=O)N(Cc2ccco2)C1=O
[1]
  Potency: 14.1 µM (active)
[2]
  Potency: inactive
[6]
  activation: 8.15% [at 17.1 µM, percent relative to cAMP agonist control] (inactive)
[3]
  activity change, negative = inhibition: -7.91% [at 12.7 µM] (inactive)
[4]
  activity change, negative = inhibition: -2.64% [at 30.8 µM] (inactive)
[5]
  activation: 7.31% [at 30.8 µM] (inactive)

## O=C1NC(=O)N(CCc2ccc(F)cc2)C(=O)/C1=C/c1ccco1
[2]
  Potency: inactive
[6]
  activation: 1.5% [at 17.1 µM, percent relative to cAMP agonist control] (inactive)
[3]
  activity change, negative = inhibition: -8.03% [at 12.7 µM] (inactive)
[4]
  activity change, negative = inhibition: -2.28% [at 30.8 µM] (inactive)
[5]
  activation: 10.6% [at 30.8 µM] (inactive)

## CCCC(=O)O[C@H]1CN2CC[C@H](O)[C@@H]2[C@@H](O)[C@@H]1O
[7]
  Potency: inactive

## CC(=O)O[C@H]1[C@H]2[C@@H](OC(=O)Cc3ccccc3)[C@@H](C)C[C@]2(OC(C)=O)C(=O)/C(C)=C/[C@@H]2[C@H](CC[C@@]13CO3)C2(C)C
[7]
  Potency: inactive

## CC(=O)NC[C@H]1C[C@@H]2CCN1C[C@@H]2c1cc(-c2ccc3ccccc3c2)nn1C
[8]
  activity: 4.95%
[9]
  activity change, negative = inhibition: 4.16%
[10]
  activity: 1.11%
[11]
  activity: 2.7%

## COc1ccc(-c2coc3cc(O[C@@H]4O[C@H](CO)[C@@H](O)[C@H](O)[C@H]4O)ccc3c2=O)cc1
[12]
  Potency: inactive

## CC[C@H]1CN2CCc3cc(OC)c(OC)cc3[C@@H]2C[C@@H]1C[C@H]1NCCc2cc(O)c(OC)cc21
[7]
  Potency: inactive
[13]
  Potency: inactive
